Results as given in the supplement of paper PMC10849652.
Of roughly 8,800 targets only a part is listed; those with a hit were picked by preference. About 0.5% of all pairs of compound and target were hits. Values without a mark were called inactive.

compound: Cc1ccc(-n2nc(C(C)(C)C)cc2NC(=O)Nc2ccc(OCCN3CCOCC3)c3ccccc23)cc1 [doramapimod]; test: log2 fold change, soluble protein after heating vs DMSO (PISA); higher = thermal stabilisation; K562 lysate, 10 uM; active = over 0.2 and 3.5 SD of the protein, either way, in both replicates (recomputed)
Summary of the method: (§1)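 K562 pellets were dounce-homogenised in PBS pH 7.4 containing 1 mM MgCl2, and the crude extract, at 1 mg/mL protein, was exposed to 10 μM compound for 30 min. Aliquots were heated for 3 min across 48°C-58°C, pooled, brought to 0.5% NP-40 at 4°C and spun at 21,000xg for 90 min, with the supernatant taken as soluble protein. TMTpro 16plex LC-MS/MS with equalised channel sums quantified that protein. Values are log-two fold changes in thermal stability relative to solvent controls, taken from duplicates.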

UniProt P42858, sequence (P42858 whole entry, looked up): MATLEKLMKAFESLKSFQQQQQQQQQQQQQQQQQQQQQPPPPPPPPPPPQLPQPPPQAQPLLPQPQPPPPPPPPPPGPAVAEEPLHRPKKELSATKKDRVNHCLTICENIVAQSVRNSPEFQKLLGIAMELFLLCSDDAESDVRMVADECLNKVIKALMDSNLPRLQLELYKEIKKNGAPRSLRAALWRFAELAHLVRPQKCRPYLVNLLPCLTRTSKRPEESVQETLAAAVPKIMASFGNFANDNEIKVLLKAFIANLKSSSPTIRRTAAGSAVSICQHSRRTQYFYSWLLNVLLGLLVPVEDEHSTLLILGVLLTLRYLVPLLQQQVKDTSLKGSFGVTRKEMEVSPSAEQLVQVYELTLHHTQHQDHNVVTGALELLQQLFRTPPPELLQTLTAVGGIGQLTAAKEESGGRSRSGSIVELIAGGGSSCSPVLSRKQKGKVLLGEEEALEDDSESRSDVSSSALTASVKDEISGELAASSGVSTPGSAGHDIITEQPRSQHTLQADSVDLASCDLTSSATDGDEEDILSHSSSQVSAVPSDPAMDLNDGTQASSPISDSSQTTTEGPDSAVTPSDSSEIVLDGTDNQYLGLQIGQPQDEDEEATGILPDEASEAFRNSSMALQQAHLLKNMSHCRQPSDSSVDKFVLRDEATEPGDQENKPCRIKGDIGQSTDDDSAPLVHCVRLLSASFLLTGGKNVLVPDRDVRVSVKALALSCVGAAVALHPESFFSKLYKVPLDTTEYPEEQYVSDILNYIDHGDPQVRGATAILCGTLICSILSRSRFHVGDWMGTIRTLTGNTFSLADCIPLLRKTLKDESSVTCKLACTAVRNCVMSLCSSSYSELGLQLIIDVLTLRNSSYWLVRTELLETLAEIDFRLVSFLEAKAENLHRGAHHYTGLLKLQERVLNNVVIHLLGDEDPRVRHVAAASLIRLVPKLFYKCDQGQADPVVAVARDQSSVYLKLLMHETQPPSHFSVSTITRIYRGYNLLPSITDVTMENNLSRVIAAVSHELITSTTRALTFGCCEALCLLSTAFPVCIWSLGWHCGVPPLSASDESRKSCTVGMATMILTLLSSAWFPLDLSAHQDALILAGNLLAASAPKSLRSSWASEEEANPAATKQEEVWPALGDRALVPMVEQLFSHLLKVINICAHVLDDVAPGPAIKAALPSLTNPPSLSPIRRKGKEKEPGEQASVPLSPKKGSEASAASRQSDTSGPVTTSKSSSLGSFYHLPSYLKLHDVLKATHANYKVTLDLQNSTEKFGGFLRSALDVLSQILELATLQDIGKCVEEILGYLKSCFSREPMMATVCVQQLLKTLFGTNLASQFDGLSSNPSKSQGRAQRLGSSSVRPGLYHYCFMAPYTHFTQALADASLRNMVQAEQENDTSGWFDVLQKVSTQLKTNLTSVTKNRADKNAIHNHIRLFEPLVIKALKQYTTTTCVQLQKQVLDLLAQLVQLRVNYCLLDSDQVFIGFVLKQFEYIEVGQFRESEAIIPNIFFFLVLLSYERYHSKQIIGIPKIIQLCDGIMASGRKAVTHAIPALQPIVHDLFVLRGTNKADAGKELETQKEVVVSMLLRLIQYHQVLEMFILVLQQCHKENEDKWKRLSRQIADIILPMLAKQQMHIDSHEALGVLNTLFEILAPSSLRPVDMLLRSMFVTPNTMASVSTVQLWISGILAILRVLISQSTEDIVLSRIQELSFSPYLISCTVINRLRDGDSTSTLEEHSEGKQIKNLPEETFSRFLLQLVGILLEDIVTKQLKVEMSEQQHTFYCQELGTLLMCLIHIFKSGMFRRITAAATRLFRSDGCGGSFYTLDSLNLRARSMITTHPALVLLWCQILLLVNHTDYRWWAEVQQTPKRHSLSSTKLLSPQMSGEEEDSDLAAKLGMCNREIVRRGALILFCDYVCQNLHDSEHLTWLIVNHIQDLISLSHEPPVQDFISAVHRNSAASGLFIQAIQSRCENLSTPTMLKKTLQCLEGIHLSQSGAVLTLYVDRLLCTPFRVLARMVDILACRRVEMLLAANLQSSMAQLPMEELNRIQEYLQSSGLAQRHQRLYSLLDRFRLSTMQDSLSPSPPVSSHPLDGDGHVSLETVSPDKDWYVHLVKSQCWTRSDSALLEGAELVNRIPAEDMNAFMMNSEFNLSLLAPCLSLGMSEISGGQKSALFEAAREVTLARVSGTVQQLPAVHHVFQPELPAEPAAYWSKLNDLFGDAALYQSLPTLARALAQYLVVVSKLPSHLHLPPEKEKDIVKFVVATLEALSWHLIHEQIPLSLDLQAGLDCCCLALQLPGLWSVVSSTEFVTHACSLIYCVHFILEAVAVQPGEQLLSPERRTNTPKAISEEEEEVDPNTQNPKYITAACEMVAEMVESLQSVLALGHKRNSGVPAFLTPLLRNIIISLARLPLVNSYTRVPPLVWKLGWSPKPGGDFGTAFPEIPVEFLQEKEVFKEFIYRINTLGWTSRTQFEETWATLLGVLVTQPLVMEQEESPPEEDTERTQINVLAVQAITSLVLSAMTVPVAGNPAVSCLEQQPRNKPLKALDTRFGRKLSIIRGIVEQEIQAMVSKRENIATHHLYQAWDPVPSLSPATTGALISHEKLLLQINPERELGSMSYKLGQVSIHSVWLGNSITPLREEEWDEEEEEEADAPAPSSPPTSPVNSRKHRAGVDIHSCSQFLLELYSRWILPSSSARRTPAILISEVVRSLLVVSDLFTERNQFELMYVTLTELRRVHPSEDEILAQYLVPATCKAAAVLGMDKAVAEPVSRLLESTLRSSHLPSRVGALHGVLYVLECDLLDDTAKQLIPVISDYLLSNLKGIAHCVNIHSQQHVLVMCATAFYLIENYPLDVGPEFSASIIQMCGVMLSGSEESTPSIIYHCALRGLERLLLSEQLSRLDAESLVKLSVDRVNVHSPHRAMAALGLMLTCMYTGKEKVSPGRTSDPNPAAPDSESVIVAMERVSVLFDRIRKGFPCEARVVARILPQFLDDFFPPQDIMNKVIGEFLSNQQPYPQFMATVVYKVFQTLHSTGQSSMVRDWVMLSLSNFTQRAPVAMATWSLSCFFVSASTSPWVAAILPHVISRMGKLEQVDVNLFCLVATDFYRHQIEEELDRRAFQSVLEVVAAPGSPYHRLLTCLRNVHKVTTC
UniProt Q9HAV0, sequence (Q9HAV0 whole entry, looked up): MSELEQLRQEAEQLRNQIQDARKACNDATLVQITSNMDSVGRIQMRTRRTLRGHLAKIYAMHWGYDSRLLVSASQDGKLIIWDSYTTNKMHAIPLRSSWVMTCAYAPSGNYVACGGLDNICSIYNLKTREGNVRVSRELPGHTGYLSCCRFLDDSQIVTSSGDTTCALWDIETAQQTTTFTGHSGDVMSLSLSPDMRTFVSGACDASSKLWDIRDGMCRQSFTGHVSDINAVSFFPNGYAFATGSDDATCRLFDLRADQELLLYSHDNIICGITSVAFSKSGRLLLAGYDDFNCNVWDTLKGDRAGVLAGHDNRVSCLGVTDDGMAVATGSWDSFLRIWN
UniProt P40939, sequence (P40939 whole entry, looked up): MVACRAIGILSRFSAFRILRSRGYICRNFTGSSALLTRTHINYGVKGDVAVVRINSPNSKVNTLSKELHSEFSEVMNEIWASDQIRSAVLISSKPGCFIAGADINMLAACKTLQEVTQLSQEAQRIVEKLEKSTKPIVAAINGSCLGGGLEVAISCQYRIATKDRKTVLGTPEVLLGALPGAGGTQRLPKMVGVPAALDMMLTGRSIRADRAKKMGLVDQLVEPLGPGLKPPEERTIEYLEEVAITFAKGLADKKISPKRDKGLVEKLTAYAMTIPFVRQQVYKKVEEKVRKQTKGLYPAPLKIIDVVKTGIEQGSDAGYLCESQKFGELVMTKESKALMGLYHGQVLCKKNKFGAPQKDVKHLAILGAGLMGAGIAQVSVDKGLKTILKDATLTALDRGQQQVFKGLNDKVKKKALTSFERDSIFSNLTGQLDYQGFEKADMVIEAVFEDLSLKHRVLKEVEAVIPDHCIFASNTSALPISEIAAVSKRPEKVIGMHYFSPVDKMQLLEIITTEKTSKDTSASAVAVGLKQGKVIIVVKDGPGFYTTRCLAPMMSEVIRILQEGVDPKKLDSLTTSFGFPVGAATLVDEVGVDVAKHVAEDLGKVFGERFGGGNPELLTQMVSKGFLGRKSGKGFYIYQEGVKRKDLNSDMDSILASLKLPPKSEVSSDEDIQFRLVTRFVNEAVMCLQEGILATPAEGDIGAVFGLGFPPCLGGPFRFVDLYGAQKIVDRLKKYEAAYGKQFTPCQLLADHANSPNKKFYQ
UniProt Q49A26, sequence (Q49A26 whole entry, looked up): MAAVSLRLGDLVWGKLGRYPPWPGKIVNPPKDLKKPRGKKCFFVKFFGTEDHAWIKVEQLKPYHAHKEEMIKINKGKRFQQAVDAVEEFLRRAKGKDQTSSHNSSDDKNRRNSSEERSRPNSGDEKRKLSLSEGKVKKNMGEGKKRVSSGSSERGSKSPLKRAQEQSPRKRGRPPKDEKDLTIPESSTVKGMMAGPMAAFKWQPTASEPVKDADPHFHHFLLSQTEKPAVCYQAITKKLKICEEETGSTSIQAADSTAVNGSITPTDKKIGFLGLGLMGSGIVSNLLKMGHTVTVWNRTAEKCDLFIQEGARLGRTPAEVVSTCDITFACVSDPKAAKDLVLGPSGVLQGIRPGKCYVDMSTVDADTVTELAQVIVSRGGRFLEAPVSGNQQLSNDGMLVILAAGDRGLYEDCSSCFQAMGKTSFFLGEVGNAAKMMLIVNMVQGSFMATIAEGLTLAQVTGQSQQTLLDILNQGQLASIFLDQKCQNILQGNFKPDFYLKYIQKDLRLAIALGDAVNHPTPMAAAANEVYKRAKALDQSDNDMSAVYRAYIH
UniProt Q9Y287, sequence (Q9Y287 whole entry, looked up): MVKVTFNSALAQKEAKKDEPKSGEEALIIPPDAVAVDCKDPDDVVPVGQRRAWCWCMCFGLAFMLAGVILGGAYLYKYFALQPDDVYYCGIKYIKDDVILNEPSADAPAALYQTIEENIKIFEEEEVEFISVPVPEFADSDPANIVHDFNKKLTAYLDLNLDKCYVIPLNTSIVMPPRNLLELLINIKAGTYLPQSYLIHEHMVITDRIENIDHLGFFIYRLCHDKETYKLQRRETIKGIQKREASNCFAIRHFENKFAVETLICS

Row | Target | log2 fold change
1 | HMGA1 isoform 2 (UniProt P17096) | -0.274
2 | HECW2 (UniProt Q9P2P5) | 0.24
3 | ISL2 (UniProt Q96A47) | -0.074
4 | IGFBP4 (UniProt P22692) | 0.014
5 | HSPA8 (UniProt P11142) | 0.001
6 | ISY1 isoform 1 (UniProt Q9ULR0) | 0.016
7 | ISOC2 (UniProt Q96AB3) | -0.014
8 | ITM2B (UniProt Q9Y287) | 0.007
9 | IL18R1 (UniProt Q13478) | -0.111
10 | GLYR1 (UniProt Q49A26) | 0.11
11 | HADHA (UniProt P40939) | 0.207
12 | GPN2 (UniProt Q9H9Y4) | -0.005
13 | HOMER3 (UniProt Q9NSC5) | 0.016
14 | GPLD1 (UniProt P80108) | 0.081
15 | HMGN4 (UniProt O00479) | -0.163
16 | HNRNPD (UniProt D6RF44) | 0
17 | HTT (UniProt P42858) | 0.006
18 | HNRNPM (UniProt M0QZM1) | -0.017
19 | H3-3A (UniProt P84243) | -0.062
20 | GNB4 (UniProt Q9HAV0) | 0.171
21 | JAK3 (UniProt P52333) | -0.081
22 | GORASP1 (UniProt Q9BQQ3) | 0.015
23 | IRS2 (UniProt Q9Y4H2) | 0.019
24 | KATNBL1 (UniProt Q9H079) | -0.069

compound: Cc1ccc(NC(=O)c2ccc(CN3CC[C@H](N(C)C)C3)c(C(F)(F)F)c2)cc1Nc1nccc(-c2cncnc2)n1 [bafetinib]; test: as above
Summary of the method: as §1

Row | Target | log2 fold change
25 | ISL2 (UniProt Q96A47) | -0.055
26 | IGFBP4 (UniProt P22692) | -0.149
27 | HNRNPUL1 (UniProt M0R247) | 0.008
28 | HSPA8 (UniProt P11142) | 0.059
29 | ISY1 isoform 1 (UniProt Q9ULR0) | -0.013
30 | ISOC2 (UniProt Q96AB3) | -0.058
31 | ITM2B (UniProt Q9Y287) | -0.032
32 | IL18R1 (UniProt Q13478) | -0.031
33 | GSTM2 (UniProt P28161) | -0.011
34 | HMGN5 (UniProt Q5JSK9) | -0.04
35 | GLYR1 (UniProt Q49A26) | -0.042
36 | HADHA (UniProt P40939) | 0.032
37 | HOMER3 (UniProt Q9NSC5) | 0.234
38 | HMGN4 (UniProt O00479) | 0.6
39 | HNRNPL, A0A3B3ITJ4 | -0.083
40 | HTT (UniProt P42858) | -0.112
41 | GYPA, A0A2R8Y7F9 | -0.029
42 | HNRNPM (UniProt M0QZM1) | -0.243
43 | H3-3A (UniProt P84243) | -0.049
44 | GNB4 (UniProt Q9HAV0) | -0.033
45 | JAK3 (UniProt P52333) | 0.14
46 | GPA33 (UniProt Q99795) | -0.051
47 | IRS2 (UniProt Q9Y4H2) | 0.031

compound: Cc1cccc(CC(=O)N2CCc3c2ccc(-c2cn(C)c4ncnc(N)c24)c3F)n1; test: as above
Summary of the method: as §1

Row | Target | log2 fold change
48 | HMGA1 isoform 2 (UniProt P17096) | -0.491
49 | ISL2 (UniProt Q96A47) | -0.096
50 | IGFBP4 (UniProt P22692) | 0.095
51 | HNRNPUL1 (UniProt M0R247) | 0.034
52 | HSPA8 (UniProt P11142) | -0.01
53 | ISY1 isoform 1 (UniProt Q9ULR0) | 0.016
54 | ISOC2 (UniProt Q96AB3) | 0.095
55 | ITM2B (UniProt Q9Y287) | 0.138
56 | IL18R1 (UniProt Q13478) | 0.045
57 | GTPBP6 (UniProt O43824) | -0.023
58 | GSTM2 (UniProt P28161) | -0.079
59 | GLYR1 (UniProt Q49A26) | -0.04
60 | HADHA (UniProt P40939) | -0.053
61 | GPN2 (UniProt Q9H9Y4) | 0.106
62 | HOMER3 (UniProt Q9NSC5) | -0.072
63 | HMGN4 (UniProt O00479) | -0.551
64 | HTT (UniProt P42858) | 0.094
65 | GYPA, A0A2R8Y7F9 | 0.17
66 | IPP (UniProt Q9Y573) | 0.074
67 | ITGB1BP2 (UniProt Q9UKP3) | 0.548
68 | H3-3A (UniProt P84243) | 0.03
69 | GNB4 (UniProt Q9HAV0) | 0.074
70 | JAK3 (UniProt P52333) | -0.612 (active)
71 | GPA33 (UniProt Q99795) | 0.554
72 | GORASP1 (UniProt Q9BQQ3) | -0.028
73 | IRS2 (UniProt Q9Y4H2) | 0.307
74 | KATNBL1 (UniProt Q9H079) | 0.01
